Measurements taken from PubChem BioAssay (Tox21).
“And” between values parts separate entries of the source, which are not always exact repeats. Identical values can stand only once. Results filed as inconclusive are left out. Entries that show only a call come without a potency. More than one record can exist for a structure, and the calls need not agree. The source made the active and inactive calls. Calls follow the shape of the dose curve; as a rule, active = well fitted curve in the direction sought with a large enough effect in the repeat runs; inconclusive = weak or mixed curves; inactive = no such curve, though single readings can be large; an effect the other way counts as inactive or inconclusive.

Experiments:
[1] = A CellTox Green Cytotoxicity Assay to monitor cytotoxicity in HEK293 cells - 32 hour (AID 1224881); conditions: CellTox Green fluorescence; series mostly up to 76.8 µM; also: nearly all actives have a fitted effect of over 40% in size; also: potency is read from the fitted curve at half-maximal effect
Summary of the method: (§1)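 Homogeneous no-lysis format: HEK293 cell suspension mixed with CellTox Green reagent, seeded, incubated 5 h at 37 C/5% CO2, then dosed by pintool with compound in DMSO.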

[2] = A CellTox Green Cytotoxicity Assay to monitor cytotoxicity in HepG2 cells - 0 hour (AID 1224882); conditions: CellTox Green fluorescence; series mostly up to 76.8 µM; also: nearly all actives have a fitted effect of over 35% in size
Summary of the method: (§2)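 Fluorescent DNA-binding dye, 600 HepG2 cells/well, 5 h preincubation then compound in DMSO; same plates read at 0–40 h, 37 C.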

[3] = A CellTox Green Cytotoxicity Assay to monitor cytotoxicity in HepG2 cells - 32 hour (AID 1224883); conditions: CellTox Green fluorescence; series mostly up to 76.8 µM; also: nearly all actives have a fitted effect of over 50% in size; also: potency is read from the fitted curve at half-maximal effect
Summary of the method: as §2

[4] = A CellTox Green Cytotoxicity Assay to monitor cytotoxicity in HEK293 cells - 8 hour (AID 1224884); conditions: CellTox Green fluorescence; series mostly up to 76.8 µM; also: nearly all actives have a fitted effect of over 35% in size; also: potency is read from the fitted curve at half-maximal effect
Summary of the method: as §1

[5] = qHTS RealTime-Glo MT Cell Viability Assay in HepG2 cells - 16 hour (AID 1224885); conditions: RealTime-Glo luminescence; series mostly up to 76.8 µM; also: nearly all actives have a fitted effect of over 50% in size; also: potency is read from the fitted curve at half-maximal effect
Summary of the method: (§3)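 HepG2 suspension premixed with RealTime-Glo reagents is plated at 600 cells per well and left 5 h at 37 C/5% CO2. Compounds in DMSO then go in, and bioluminescence reflecting viable cell number is recorded over 40 h.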

[6] = qHTS RealTime-Glo MT Cell Viability Assay in HEK293 cells - 8 hour (AID 1224887); conditions: RealTime-Glo luminescence; series mostly up to 76.8 µM; also: nearly all actives have a fitted effect of over 50% in size; also: potency is read from the fitted curve at half-maximal effect
Summary of the method: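 Measured as luminescence from the same continuously cultured HEK293 wells at successive time points (0, 8, 16, 24, 32, 40 h) after compound addition. Reagent present from seeding; dosing at 5 h; incubation 37 C.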

[7] = A CellTox Green Cytotoxicity Assay to monitor cytotoxicity in HEK293 cells - 16 hour (AID 1224888); conditions: CellTox Green fluorescence; series mostly up to 76.8 µM; also: nearly all actives have a fitted effect of over 35% in size; also: potency is read from the fitted curve at half-maximal effect
Summary of the method: as §1

[8] = qHTS RealTime-Glo MT Cell Viability Assay in HepG2 cells - 0 hour (AID 1224889); conditions: RealTime-Glo luminescence; series mostly up to 76.8 µM; also: nearly all actives have a fitted effect of over 50% in size; also: potency is read from the fitted curve at half-maximal effect
Summary of the method: as §3

[9] = A CellTox Green Cytotoxicity Assay to monitor cytotoxicity in HepG2 cells - 8 hour (AID 1224890); conditions: CellTox Green fluorescence; series mostly up to 76.8 µM; also: nearly all actives have a fitted effect of over 45% in size; also: potency is read from the fitted curve at half-maximal effect
Summary of the method: as §2

[10] = qHTS RealTime-Glo MT Cell Viability Assay in HEK293 cells - 24 hour (AID 1224886); conditions: RealTime-Glo luminescence; series mostly up to 76.8 µM; also: nearly all actives have a fitted effect of over 50% in size; also: potency is read from the fitted curve at half-maximal effect
Summary of the method: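 Reads taken at 0, 8, 16, 24, 32 and 40 h from the same wells. HEK293 cells (600/well) carried RealTime-Glo reagents from seeding, with compound added after a 5 h settle at 37 C.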

| Structure (SMILES) | Potency [1] | Potency [2] | Potency [3] | Potency [4] | Potency [5] | Potency [6] | Potency [7] | Potency [8] | Potency [9] | Potency [10] |
| --- | --- | --- | --- | --- | --- | --- | --- | --- | --- | --- |
| Cc1ncc([N+](=O)[O-])n1CCO | inactive | inactive | inactive | inactive | inactive | inactive | inactive | inactive | inactive | – |
| CCCCCCc1ccc(O)cc1O | 49.1 µM (active) and 49 µM (active) and inactive | inactive | 49.1 µM (active) and 38.9 µM (active) and 21.3 µM (active) | inactive | inactive | 15.5 µM (active) and 9.77 µM (active) | inactive | inactive | inactive and 49 µM (active) | – |
| C=C(C)C(=O)OCC(C)O (stereo unspecified) | inactive | inactive | – | inactive | inactive | inactive | inactive | inactive | inactive | inactive |
| CC(=O)C(=O)O | inactive | inactive | – | inactive | inactive | inactive | inactive | inactive | inactive | inactive |
| O=c1[nH]cnc2c1ncn2[C@H]1CC[C@@H](CO)O1 | inactive | inactive | inactive | inactive | inactive | inactive | inactive | inactive | inactive | – |
| NC(CO)(CO)CO | inactive | inactive | – | inactive | inactive | inactive | inactive | inactive | inactive | inactive |
| CCCCCCCCCCCC[N+](C)(C)Cc1ccccc1 | 38.1 µM (active) and 29.9 µM (active) and 23.9 µM (active) | inactive | 17 µM (active) and 23.8 µM (active) and 10.7 µM (active) | 59.7 µM (active) | 21.5 µM (active) and 23.8 µM (active) and 12 µM (active) | 53.9 µM (active) and 59.7 µM (active) | 48 µM (active) and 53.2 µM (active) and 26.8 µM (active) | inactive | 53.9 µM (active) and 47.4 µM (active) and 23.9 µM (active) | – |
| CCCCOC(=O)c1ccc(O)cc1 | inactive | inactive | inactive | inactive | inactive | inactive | inactive | inactive | inactive | – |
| Oc1ccccc1 | inactive | inactive | – | inactive | inactive | inactive | inactive | inactive | inactive | inactive |
| O=C(Nc1ncc([N+](=O)[O-])s1)c1cccs1 | inactive | inactive | inactive | inactive | inactive | inactive | inactive | inactive | inactive | – |
| CCCCCCCC(=O)OCC(COC(=O)CCCCCCC)OC(=O)CCCCCCC | inactive | inactive | inactive | inactive | inactive | inactive | inactive | inactive | inactive | – |
| F[B-](F)(F)F | inactive | inactive | – | inactive | inactive | inactive | inactive | inactive | inactive | inactive |
| CN1[C@@H]2CC(OC(=O)[C@H](CO)c3ccccc3)C[C@H]1[C@@H]1O[C@@H]12 (stereo partly specified) | inactive | inactive | – | inactive | inactive | inactive | inactive | inactive | inactive | inactive |
| O=C(O)c1ccccc1 | inactive | inactive | – | inactive | inactive | inactive | inactive | inactive | inactive | inactive |
| CC1(C)S[C@@H]2[C@H](NC(=O)[C@H](N)c3ccccc3)C(=O)N2[C@H]1C(=O)O | inactive | inactive | inactive | inactive | – | – | inactive | – | inactive | – |
| CCN(Cc1c(F)cccc1Cl)c1c([N+](=O)[O-])cc(C(F)(F)F)cc1[N+](=O)[O-] | inactive | inactive | inactive | inactive | inactive | – | inactive | inactive | inactive | – |
| CCCCC(CC)C(=O)O (stereo unspecified) | inactive | inactive | inactive | inactive | inactive | inactive | inactive | inactive | inactive | – |
| CCCc1cc(=O)[nH]c(=S)[nH]1 | inactive | inactive | inactive | inactive | inactive | inactive | inactive | inactive | inactive | – |
| C1=CC2C3C=CC(C3)C2C1 (stereo unspecified) | – | inactive | – | 54 µM (active) | inactive | inactive | – | inactive | inactive | – |
| Nc1ccc([N+](=O)[O-])cc1O | inactive | inactive | – | inactive | inactive | inactive | inactive | inactive | inactive | – |
| Cc1ccc(S(=O)(=O)O)cc1 | inactive | inactive | – | inactive | inactive | inactive | inactive | inactive | inactive | – |
| CCOc1ccc(NC(C)=O)cc1 | inactive | inactive | – | inactive | inactive | inactive | inactive | inactive | inactive | inactive and 21.9 µM (active) |
| Cc1ncc([N+](=O)[O-])n1C | inactive | inactive | – | 48.3 µM (active) and inactive | inactive | inactive | inactive | inactive | inactive | – |
| CNNCc1ccc(C(=O)NC(C)C)cc1 | inactive | inactive | – | inactive | inactive | inactive | inactive | inactive | inactive | – |

| Structure (SMILES) | Potency [1] | Potency [2] | Potency [3] | Potency [4] | Potency [5] | Potency [6] | Potency [7] | Potency [8] | Potency [9] | Potency [10] |
| --- | --- | --- | --- | --- | --- | --- | --- | --- | --- | --- |
| O=C1O[C@H]([C@@H](O)CO)C(O)=C1O | inactive | inactive | – | inactive | inactive | inactive | inactive | inactive | inactive | inactive |
| Nc1c(N=Nc2ccc(-c3ccc(N=Nc4cc(S(=O)(=O)O)c5ccccc5c4N)cc3)cc2)cc(S(=O)(=O)O)c2ccccc12 | inactive | inactive | – | inactive | – | 24.5 µM (active) | inactive | – | inactive | 43.6 µM (active) |
| O=C1NC(=O)C(c2ccccc2)(c2ccccc2)N1 | inactive and 19 µM (active) | inactive | – | inactive and 21.3 µM (active) | inactive | inactive | – | inactive | inactive and 23.9 µM (active) | – |
| COc1ccc(OC(F)(F)F)cc1CN[C@H]1CCCN[C@H]1c1ccccc1 | – | inactive | – | – | 54.9 µM (active) | – | – | – | – | 43.6 µM (active) |
| CS(=O)(=O)OCCCCOS(C)(=O)=O | inactive | inactive | – | inactive | inactive | inactive | inactive | inactive | inactive | – |
| Nc1ccc(S(N)(=O)=O)cc1 | inactive | inactive | – | inactive | inactive | inactive | inactive | inactive | inactive | – |
| CC1(C)O[C@@H]2C[C@H]3[C@@H]4CCC5=CC(=O)C=C[C@]5(C)[C@@]4(F)[C@@H](O)C[C@]3(C)[C@]2(C(=O)CO)O1 | inactive and 9.52 µM (active) | inactive | – | inactive and 9.52 µM (active) | inactive | inactive | – | 22 µM (active) and 12.3 µM (active) | inactive | – |
| CN[C@H]1CC[C@@H](c2ccc(Cl)c(Cl)c2)c2ccccc21 | – | inactive | 19 µM (active) | – | 23.9 µM (active) | – | – | inactive | – | – |
| CCOC(N)=O | inactive | inactive | – | inactive | inactive | inactive | inactive | inactive | inactive | – |
| CCCC[P+](CCCC)(CCCC)CCCC | inactive | inactive | – | inactive | inactive | inactive | inactive | inactive | inactive | 19.4 µM (active) and 4.36 µM (active) |
| O=S1(=O)OC(c2ccc(O)cc2)(c2ccc(O)cc2)c2ccccc21 | inactive | inactive | – | inactive | 49 µM (active) and inactive | inactive | inactive | 49 µM (active) | inactive | – |
| O=CC(=O)c1ccccc1 | – | inactive | inactive | inactive | inactive | inactive | inactive | inactive | inactive | – |
| CN(C)CCOC(c1ccccc1)c1ccccc1 | inactive | inactive | – | inactive | inactive | inactive | inactive | inactive | inactive | – |
| CC/C(=C(\c1ccccc1)c1ccc(OCCN(C)C)cc1)c1ccccc1 | 35 µM (active) [middle of 5 runs] | inactive | – | 44 µM (active) [middle of 5 runs] | 43.6 µM (active) [middle of 5 runs] | 39.2 µM (active) [middle of 4 runs] | 39.2 µM (active) [middle of 5 runs] | inactive | 55.3 µM (active) and 54.9 µM (active) and 49 µM (active) | 24.5 µM (active) [middle of 5 runs] |
| CCCCC1(COC(=O)CCC(=O)O)C(=O)N(c2ccccc2)N(c2ccccc2)C1=O | inactive | inactive | – | inactive | inactive | inactive | inactive | inactive | inactive | – |
| NC(=O)n1c(O)c(C(=O)c2cccs2)c2cc(Cl)ccc21 | inactive | inactive | – | inactive | inactive | inactive | inactive | – | inactive | inactive |
| COc1ccc(CN(CCN(C)C)c2ccccn2)cc1 | inactive | inactive | – | inactive | – | – | inactive | – | inactive | – |
| NS(=O)(=O)O | inactive | inactive | – | inactive | inactive | inactive | inactive | inactive | inactive | – |
| CC(=O)CC(c1ccccc1)c1c(O)c2ccccc2oc1=O (stereo unspecified) | inactive | inactive | – | inactive | inactive | inactive | inactive | inactive | inactive | – |
| CC(=O)CCC(=O)O | inactive | inactive | – | inactive | inactive | inactive | inactive | inactive | inactive | – |
| CN1CCc2cccc3c2[C@H]1Cc1ccc(O)c(O)c1-3 | 55.5 µM (active) and inactive | inactive | – | inactive | 49.5 µM (active) and 18.3 µM (active) and 23.9 µM (active) | 24.8 µM (active) and 14.5 µM (active) | inactive | inactive | inactive | – |
| C1CCC(C(CC2CCCCN2)C2CCCCC2)CC1 (stereo unspecified) | 19 µM (active) | inactive | – | 26.8 µM (active) | 8.49 µM (active) | 23.9 µM (active) | 23.9 µM (active) | – | 23.9 µM (active) | – |
| NC(=O)c1cccnc1 | inactive | inactive | – | inactive | inactive | inactive | inactive | inactive | inactive | – |
